This note sets out measurements from paper PMC7862700, “An all-to-all approach to the identification of sequence-specific readers for epigenetic DNA modifications on cytosine”.

Holding throughout (assay): DAPPL (digital affinity profiling via proximity ligation, sequencing); 10 mM Tris-HCl pH 7.5, 50 mM NaCl, 1 mM DTT, 4% glycerol, room temperature, 30 min; GST-TFs on glutathione beads, 16-mer random dsDNA library, 0.1% formaldehyde crosslink after washing; high values mean tight binding
Assay [1] addresses T1, FEV (Homo sapiens, UniProt Q99581 1-238).
T1 sequence: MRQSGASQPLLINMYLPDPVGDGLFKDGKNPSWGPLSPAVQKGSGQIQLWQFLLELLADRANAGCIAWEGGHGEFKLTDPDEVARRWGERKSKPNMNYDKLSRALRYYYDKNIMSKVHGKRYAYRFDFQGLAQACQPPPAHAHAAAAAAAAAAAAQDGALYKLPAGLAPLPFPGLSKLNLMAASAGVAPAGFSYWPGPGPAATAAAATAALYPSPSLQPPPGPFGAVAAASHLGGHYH
To be noted: protein: recombinant; tags: N-terminal GST; dsDNA, one strand shown. In a few lines: (§1)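 In yeast, human transcription factors were expressed with a GST fusion, then pulled down on glutathione beads and given DNA barcodes. Pooled with a tag-only sample, they were exposed to 200 nmole of a 16-mer random double-stranded DNA library (Tris/NaCl/DTT/glycerol buffer, room temperature, 30 min), washed, crosslinked with 0.1% formaldehyde, proximity-ligated using BsaI/T4 ligase for 1 h at 37 °C, PCR-amplified and read on an Illumina NextSeq500. Each hexamer's frequency of reads for a factor, divided by the matching frequency for the tag-only sample, gives the binding signal.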

Assay [2] has as its target ETV5 (Homo sapiens, UniProt P41161 1-510). To be noted: protein: recombinant; tags: N-terminal GST; dsDNA, one strand shown. In a few lines:
as §1

The target of assay [3] is HSF1 (Homo sapiens, UniProt Q00613 1-529). As to conditions: protein: recombinant; tags: N-terminal GST; chain copies: 3; dsDNA, one strand shown. The gist of the method:
as §1

Assay [4] concerns the target T2, SPIC (Homo sapiens, UniProt Q8N5J4 1-248).
T2 sequence: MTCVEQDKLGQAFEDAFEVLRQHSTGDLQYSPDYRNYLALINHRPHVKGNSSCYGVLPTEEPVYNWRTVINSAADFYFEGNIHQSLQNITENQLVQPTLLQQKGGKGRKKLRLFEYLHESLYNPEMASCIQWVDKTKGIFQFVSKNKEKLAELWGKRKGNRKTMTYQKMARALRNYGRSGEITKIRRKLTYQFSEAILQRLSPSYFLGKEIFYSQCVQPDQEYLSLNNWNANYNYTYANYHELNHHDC
To be noted: protein: recombinant; tags: N-terminal GST; dsDNA, one strand shown. The gist of the method:
as §1

Assay [5] deals with ELF4 (Homo sapiens, UniProt Q99607 1-663). As to conditions: protein: recombinant; tags: N-terminal GST; dsDNA, one strand shown. In a few lines: as §1
ELF4, sequence (Q99607 whole entry): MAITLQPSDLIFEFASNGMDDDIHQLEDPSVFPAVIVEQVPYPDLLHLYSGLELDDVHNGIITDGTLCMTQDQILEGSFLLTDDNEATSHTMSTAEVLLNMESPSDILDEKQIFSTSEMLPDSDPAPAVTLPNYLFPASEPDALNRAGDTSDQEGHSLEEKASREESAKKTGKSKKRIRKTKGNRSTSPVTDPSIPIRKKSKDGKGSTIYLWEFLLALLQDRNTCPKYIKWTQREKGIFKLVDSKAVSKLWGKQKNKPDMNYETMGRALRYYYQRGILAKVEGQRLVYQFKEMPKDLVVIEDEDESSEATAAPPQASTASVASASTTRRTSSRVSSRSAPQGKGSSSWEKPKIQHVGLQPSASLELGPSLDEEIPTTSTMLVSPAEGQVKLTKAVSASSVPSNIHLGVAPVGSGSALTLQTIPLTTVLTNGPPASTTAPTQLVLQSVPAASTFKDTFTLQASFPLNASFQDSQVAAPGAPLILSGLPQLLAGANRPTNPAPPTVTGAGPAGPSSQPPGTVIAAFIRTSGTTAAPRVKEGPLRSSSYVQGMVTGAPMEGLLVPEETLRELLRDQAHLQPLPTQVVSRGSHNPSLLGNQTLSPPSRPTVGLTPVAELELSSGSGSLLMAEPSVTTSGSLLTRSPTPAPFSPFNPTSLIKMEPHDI
In assay [6] the target is T3, ELK4 (Homo sapiens, UniProt P28324-2 1-405).
T3 sequence: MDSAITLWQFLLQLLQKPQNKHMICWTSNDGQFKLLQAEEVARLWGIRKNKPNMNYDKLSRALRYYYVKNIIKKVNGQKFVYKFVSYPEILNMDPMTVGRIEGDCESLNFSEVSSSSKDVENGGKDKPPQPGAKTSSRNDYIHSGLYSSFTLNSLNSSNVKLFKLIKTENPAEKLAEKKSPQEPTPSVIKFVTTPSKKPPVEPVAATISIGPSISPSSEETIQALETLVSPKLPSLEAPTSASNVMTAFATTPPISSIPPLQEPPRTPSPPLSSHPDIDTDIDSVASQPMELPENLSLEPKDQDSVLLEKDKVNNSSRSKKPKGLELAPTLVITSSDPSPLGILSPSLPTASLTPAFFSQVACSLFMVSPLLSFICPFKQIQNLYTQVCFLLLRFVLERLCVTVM
As to conditions: protein: recombinant; tags: N-terminal GST; dsDNA, one strand shown. The gist of the method: as §1

The target of assay [7] is T4, ETV2 (Homo sapiens, UniProt O00321 1-342).
T4 sequence: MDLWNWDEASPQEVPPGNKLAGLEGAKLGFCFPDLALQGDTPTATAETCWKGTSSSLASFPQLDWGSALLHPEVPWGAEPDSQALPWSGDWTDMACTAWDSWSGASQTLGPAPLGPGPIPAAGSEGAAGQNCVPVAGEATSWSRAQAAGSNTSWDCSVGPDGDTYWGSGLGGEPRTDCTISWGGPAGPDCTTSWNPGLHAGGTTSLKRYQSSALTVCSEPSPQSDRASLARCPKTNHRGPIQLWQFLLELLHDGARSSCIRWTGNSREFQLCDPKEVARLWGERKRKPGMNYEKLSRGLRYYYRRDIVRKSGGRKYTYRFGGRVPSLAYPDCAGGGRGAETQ
As to conditions: protein: recombinant; tags: N-terminal GST; dsDNA, one strand shown. In a few lines: as §1

Assay [8] concerns the target T5, ELF3 (Homo sapiens, UniProt P78545 1-371).
T5 sequence: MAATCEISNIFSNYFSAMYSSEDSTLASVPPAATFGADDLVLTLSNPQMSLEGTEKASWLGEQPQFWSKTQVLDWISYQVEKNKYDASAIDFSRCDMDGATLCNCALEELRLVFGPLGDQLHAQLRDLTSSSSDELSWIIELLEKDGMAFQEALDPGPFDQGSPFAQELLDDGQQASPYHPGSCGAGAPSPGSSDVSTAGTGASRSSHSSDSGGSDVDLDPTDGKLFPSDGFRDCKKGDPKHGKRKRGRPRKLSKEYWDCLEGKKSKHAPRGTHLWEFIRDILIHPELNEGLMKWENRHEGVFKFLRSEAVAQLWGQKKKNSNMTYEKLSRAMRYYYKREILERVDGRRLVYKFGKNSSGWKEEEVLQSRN
To be noted: protein: recombinant; tags: N-terminal GST; dsDNA, one strand shown. In a few lines:
as §1

For assay [9], the target named is CRX (Homo sapiens, UniProt O43186 1-299). As to conditions: protein: recombinant; tags: N-terminal GST; dsDNA, one strand shown. The gist of the method:
as §1

For assay [10], the target named is ETV1 (Homo sapiens, UniProt P50549 1-477). To be noted: protein: recombinant; tags: N-terminal GST; dsDNA, one strand shown. The gist of the method: as §1
ETV1, sequence (P50549 whole entry): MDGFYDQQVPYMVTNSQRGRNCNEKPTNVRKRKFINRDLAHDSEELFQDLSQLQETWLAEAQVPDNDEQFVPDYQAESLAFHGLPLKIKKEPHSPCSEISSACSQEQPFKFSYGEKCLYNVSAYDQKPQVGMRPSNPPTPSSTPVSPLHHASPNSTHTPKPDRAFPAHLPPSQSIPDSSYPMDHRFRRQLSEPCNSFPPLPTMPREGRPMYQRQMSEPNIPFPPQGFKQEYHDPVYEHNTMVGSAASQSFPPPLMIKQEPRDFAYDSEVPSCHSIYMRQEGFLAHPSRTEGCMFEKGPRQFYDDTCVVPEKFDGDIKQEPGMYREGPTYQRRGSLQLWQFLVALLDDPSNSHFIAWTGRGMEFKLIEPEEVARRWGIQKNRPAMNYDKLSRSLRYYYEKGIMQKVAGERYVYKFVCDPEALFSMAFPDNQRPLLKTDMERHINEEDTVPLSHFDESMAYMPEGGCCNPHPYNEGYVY
Assay [11] concerns the target T6, ERF (Homo sapiens, UniProt P50548 1-548).
T6 sequence: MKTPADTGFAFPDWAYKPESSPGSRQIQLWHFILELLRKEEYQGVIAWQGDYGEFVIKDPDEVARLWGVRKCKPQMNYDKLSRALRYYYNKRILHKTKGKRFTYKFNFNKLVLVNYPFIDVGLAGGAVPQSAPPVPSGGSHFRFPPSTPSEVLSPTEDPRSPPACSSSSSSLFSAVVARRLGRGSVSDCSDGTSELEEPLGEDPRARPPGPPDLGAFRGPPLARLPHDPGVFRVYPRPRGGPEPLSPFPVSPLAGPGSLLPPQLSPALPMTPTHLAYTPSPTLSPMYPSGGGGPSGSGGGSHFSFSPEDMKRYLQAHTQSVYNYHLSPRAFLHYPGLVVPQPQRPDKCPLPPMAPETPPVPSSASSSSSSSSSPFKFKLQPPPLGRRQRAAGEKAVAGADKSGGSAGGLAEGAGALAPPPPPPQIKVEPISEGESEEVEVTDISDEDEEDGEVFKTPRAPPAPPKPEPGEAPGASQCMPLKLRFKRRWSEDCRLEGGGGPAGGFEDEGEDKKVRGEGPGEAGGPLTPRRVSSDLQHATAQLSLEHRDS
As to conditions: protein: recombinant; tags: N-terminal GST; dsDNA, one strand shown. In a few lines:
as §1

Assay [12] addresses T7, ETV3L (Homo sapiens, UniProt Q6ZN32 1-361).
T7 sequence: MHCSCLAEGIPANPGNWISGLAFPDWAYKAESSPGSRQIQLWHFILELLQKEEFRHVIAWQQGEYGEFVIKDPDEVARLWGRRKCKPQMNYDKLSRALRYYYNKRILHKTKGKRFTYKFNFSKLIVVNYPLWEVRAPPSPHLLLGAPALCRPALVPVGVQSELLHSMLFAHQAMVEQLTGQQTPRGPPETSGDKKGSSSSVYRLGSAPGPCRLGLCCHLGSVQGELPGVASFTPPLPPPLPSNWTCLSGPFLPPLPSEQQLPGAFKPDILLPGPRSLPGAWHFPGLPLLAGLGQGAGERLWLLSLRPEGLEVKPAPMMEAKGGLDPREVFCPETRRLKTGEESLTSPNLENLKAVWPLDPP
As to conditions: protein: recombinant; tags: N-terminal GST; dsDNA, one strand shown. In a few lines:
as §1

Assay [13] deals with T8, ETS2 (Homo sapiens, UniProt P15036 1-469).
T8 sequence: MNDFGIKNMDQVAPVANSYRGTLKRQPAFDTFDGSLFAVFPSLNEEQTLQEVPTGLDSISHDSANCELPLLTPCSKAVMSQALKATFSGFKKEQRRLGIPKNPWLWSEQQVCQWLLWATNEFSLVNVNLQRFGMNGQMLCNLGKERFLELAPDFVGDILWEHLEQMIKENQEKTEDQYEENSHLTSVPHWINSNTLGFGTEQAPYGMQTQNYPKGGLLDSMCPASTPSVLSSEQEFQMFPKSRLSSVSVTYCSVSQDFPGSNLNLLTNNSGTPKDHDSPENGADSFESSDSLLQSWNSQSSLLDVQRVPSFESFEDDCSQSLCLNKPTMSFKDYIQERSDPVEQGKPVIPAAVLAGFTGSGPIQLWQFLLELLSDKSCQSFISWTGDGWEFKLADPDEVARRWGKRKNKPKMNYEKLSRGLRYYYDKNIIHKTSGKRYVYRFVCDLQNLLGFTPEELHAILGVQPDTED
To be noted: protein: recombinant; tags: N-terminal GST; dsDNA, one strand shown. In a few lines: as §1

Assay [14] addresses T9, SPDEF (Homo sapiens, UniProt O95238 1-335).
T9 sequence: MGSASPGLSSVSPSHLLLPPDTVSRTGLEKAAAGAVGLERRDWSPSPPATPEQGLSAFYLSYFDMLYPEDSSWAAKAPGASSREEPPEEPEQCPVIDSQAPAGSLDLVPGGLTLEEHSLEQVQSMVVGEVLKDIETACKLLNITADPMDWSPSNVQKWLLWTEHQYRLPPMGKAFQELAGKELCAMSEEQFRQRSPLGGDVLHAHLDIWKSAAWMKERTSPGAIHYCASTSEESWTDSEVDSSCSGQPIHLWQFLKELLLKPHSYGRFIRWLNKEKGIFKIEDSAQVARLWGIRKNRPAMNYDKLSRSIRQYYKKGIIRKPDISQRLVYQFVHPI
To be noted: protein: recombinant; tags: N-terminal GST; dsDNA, one strand shown. In a few lines: as §1

In assay [15] the target is T10, ETV7 (Homo sapiens, UniProt Q9Y603 1-341).
T10 sequence: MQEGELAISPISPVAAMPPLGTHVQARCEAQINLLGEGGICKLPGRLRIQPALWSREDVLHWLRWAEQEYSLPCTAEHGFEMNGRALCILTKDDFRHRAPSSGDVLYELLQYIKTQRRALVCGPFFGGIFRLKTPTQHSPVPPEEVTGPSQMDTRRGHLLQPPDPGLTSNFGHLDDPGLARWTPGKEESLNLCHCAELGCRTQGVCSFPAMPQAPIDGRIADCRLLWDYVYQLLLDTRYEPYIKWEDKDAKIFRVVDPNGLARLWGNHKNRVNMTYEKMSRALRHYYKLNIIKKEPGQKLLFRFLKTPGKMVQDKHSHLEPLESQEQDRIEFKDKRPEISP
To be noted: protein: recombinant; tags: N-terminal GST; dsDNA, one strand shown. The gist of the method:
as §1

Assay [16] concerns the target T11, ELF5 (Homo sapiens, UniProt Q9UKW6-2 1-255).
T11 sequence: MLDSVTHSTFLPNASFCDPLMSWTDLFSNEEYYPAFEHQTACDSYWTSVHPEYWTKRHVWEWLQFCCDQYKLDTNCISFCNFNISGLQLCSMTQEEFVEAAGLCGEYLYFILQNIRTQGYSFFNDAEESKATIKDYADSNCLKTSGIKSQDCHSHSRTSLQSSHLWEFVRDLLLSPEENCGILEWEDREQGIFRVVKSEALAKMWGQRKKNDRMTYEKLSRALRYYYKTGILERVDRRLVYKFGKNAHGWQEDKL
To be noted: protein: recombinant; tags: N-terminal GST; dsDNA, one strand shown. The gist of the method:
as §1

The target in assay [17] is T12, ETV3 (Homo sapiens, UniProt P41162-2 1-143).
T12 sequence: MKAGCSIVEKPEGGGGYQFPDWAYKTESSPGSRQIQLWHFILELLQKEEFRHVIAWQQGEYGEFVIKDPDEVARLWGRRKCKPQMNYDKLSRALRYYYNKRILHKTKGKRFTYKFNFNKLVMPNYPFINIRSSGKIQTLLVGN
To be noted: protein: recombinant; tags: N-terminal GST; dsDNA, one strand shown. In a few lines:
as §1

The target in assay [18] is ETV6 (Homo sapiens, UniProt P41212 1-452). As to conditions: protein: recombinant; tags: N-terminal GST; dsDNA, one strand shown. In a few lines: as §1
ETV6, sequence (P41212 whole entry): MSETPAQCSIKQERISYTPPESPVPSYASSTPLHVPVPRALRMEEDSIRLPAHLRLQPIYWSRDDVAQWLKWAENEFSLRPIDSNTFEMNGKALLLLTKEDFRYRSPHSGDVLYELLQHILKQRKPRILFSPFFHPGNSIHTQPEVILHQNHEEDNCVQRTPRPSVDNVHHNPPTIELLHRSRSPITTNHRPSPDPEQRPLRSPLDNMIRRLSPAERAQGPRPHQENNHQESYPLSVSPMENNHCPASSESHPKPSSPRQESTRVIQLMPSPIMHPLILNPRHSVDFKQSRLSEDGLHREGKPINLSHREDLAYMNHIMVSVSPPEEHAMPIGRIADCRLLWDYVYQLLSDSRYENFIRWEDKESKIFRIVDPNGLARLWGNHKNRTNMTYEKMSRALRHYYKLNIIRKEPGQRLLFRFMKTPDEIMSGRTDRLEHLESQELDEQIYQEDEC

CRX, sequence (O43186 whole entry): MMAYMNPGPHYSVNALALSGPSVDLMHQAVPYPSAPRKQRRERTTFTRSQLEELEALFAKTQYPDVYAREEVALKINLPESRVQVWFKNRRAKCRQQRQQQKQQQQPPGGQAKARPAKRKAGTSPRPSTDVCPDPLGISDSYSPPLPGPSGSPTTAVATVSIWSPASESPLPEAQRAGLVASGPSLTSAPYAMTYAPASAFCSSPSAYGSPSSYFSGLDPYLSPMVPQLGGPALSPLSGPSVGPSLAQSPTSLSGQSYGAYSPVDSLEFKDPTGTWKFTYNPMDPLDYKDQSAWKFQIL
HSF1, sequence (Q00613 whole entry): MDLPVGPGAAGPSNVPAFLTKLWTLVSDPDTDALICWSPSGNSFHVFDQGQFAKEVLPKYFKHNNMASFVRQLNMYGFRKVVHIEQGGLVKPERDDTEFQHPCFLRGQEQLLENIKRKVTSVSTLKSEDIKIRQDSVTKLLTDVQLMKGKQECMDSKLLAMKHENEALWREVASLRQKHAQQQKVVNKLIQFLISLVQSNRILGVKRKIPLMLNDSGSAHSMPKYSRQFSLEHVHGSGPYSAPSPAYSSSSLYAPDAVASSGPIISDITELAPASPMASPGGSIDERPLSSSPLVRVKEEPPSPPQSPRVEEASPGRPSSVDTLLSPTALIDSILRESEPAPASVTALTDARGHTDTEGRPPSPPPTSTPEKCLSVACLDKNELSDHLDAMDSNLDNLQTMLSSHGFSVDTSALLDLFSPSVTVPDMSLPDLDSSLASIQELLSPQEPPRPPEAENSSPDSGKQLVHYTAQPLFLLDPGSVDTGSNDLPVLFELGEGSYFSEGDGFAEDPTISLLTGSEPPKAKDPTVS
ETV5, sequence (P41161 whole entry): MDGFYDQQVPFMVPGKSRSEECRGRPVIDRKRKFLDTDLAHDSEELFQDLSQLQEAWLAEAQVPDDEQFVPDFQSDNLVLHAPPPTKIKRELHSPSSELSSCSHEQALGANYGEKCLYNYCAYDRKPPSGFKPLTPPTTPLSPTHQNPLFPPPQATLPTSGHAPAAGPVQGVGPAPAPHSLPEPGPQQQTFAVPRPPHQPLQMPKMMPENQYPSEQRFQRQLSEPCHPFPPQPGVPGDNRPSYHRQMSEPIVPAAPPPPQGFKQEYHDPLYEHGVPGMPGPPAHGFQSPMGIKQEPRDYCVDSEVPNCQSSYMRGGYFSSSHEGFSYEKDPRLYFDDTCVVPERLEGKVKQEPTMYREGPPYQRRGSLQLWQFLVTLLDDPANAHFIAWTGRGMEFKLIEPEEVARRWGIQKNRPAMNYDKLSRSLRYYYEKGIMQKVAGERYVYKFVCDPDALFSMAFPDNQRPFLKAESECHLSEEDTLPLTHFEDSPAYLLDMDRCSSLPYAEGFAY

In the case of CGACAA, the binding signal is 1.3 fold enrichment (6-mer frequency, TF over GST control) in [1]; 1.24 fold enrichment (6-mer frequency, TF over GST control) in [2]; 1.12 fold enrichment (6-mer frequency, TF over GST control) in [3]; 1.15 fold enrichment (6-mer frequency, TF over GST control) in [4]; 1.18 fold enrichment (6-mer frequency, TF over GST control) in [5]; 1.13 fold enrichment (6-mer frequency, TF over GST control) in assay [6]. Further, the binding signal in assay [7] was 1.08 fold enrichment (6-mer frequency, TF over GST control); in [8], 1.17 fold enrichment (6-mer frequency, TF over GST control); in assay [9] it was 1.03 fold enrichment (6-mer frequency, TF over GST control); in assay [10], 1.18 fold enrichment (6-mer frequency, TF over GST control); in [11], 1.18 fold enrichment (6-mer frequency, TF over GST control); in [12], 1.24 fold enrichment (6-mer frequency, TF over GST control). Besides, the binding signal was 1.16 fold enrichment (6-mer frequency, TF over GST control) in assay [13]; 1.27 fold enrichment (6-mer frequency, TF over GST control) in assay [14]; 1.12 fold enrichment (6-mer frequency, TF over GST control) in [15]; 1.14 fold enrichment (6-mer frequency, TF over GST control) in assay [16]; 1.15 fold enrichment (6-mer frequency, TF over GST control) in assay [17]; 1.31 fold enrichment (6-mer frequency, TF over GST control) in assay [18].
